Among the data in PubChem BioAssay (NCI) are growth values, retold here.

The panel holds about 83,000 compounds, 20% with a hit somewhere; the sample as a whole holds those more often.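 Percent growth is the endpoint: 0 to 100 indicates growth inhibition (40 means 60% inhibition), 0 means no net growth, and negative values indicate cell death.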 Unmarked numbers belong to inactive results. The source made the active and inactive calls. Rule for the calls: active = growth percent below 10; inactive = the rest.

Common to all, as to experiment: NCI-60 one-dose screen, 48 h (100 = growth as untreated, 0 = no growth, -100 = all killed)
Assay [1] relates to SK-MEL-2 melanoma. To be noted: 10 µM unless noted.
The test system of assay [2] is EKVX NSCLC. The settings on record: 10 µM unless noted.
The subject of assay [3] is SN12C renal. The settings on record: 10 µM unless noted.
For assay [4], the system named is UO-31 renal. The settings on record: 10 µM unless noted.
Assay [5] has as its system TK-10 renal. The settings on record: 10 µM unless noted.
In assay [6] the test system is ACHN renal. The settings on record: 10 µM unless noted.
For assay [7], the system named is CAKI-1 renal. The settings on record: 10 µM unless noted.
In assay [8] the test system is A498 renal. To be noted: 10 µM.
For assay [9], the system named is HL-60(TB) leukemia. To be noted: 10 µM unless noted.
Assay [10] has as its system CCRF-CEM leukemia. To be noted: 10 µM unless noted.
Assay [11] concerns MOLT-4 leukemia. The settings on record: 10 µM unless noted.
The test system of assay [12] is SR leukemia. To be noted: 10 µM unless noted.
The subject of assay [13] is RPMI-8226 leukemia. To be noted: 10 µM unless noted.
The test system of assay [14] is OVCAR-8 ovarian. The settings on record: 10 µM unless noted.
Assay [15] has as its system OVCAR-5 ovarian. The settings on record: 10 µM unless noted.
Assay [16] has as its system OVCAR-4 ovarian. The settings on record: 10 µM unless noted.
Assay [17] deals with SK-OV-3 ovarian. The settings on record: 10 µM unless noted.
Assay [18] deals with IGROV1 ovarian. The settings on record: 10 µM unless noted.
Assay [19] has as its system OVCAR-3 ovarian. The settings on record: 10 µM unless noted.
The subject of assay [20] is HS 578T breast. The settings on record: 10 µM unless noted.

In the case of `CC[C@H](C)[C@H](NC(=O)C12C3C4C1C1C2C3C41NC)C(=O)N(C)[C@H](C[C@@H](OC(C)=O)c1nc(C(=O)N[C@@H](Cc2ccccc2)C[C@H](C)C(=O)OC)cs1)C(C)C` (stereo not given in full), the growth in [1] is 43%; in assay [2], 40.7%; in [3], 36.5%; in assay [4] it was 51.1%; in [5], 41.9%; in assay [6], 40.8%. Moreover, the growth was 40.5% in assay [7]; -12.6% (active) in assay [8]; -14.6% (active) in assay [9]; 13.2% in assay [10]; 24.9% in [11]; 20% in [12]. Also, the growth in [13] is 3.54% (active); in assay [14] it was 20.4%; in assay [15], 43.5%; in [16], 45.5%; in [17], 17.1%; in assay [18], 36.9%. For the same molecule, the figures for the growth in assay [19] and in assay [20] were -28.1% (active) and 13%, respectively.

With `CC[C@H](C)[C@H](NC(=O)[C@H]1CCCCN1C)C(=O)N(C)[C@H](C[C@@H](OC(C)=O)c1nc(C(=O)NC23CC(C(=O)OC)(C2)C3)cs1)C(C)C`, the growth is 29.5% in [1]; 34.3% in assay [2]; 32.7% in assay [3]; 33.1% in [4]; 15.7% in assay [5]; 11.6% in assay [6]. For the same molecule, the growth in assay [7] was 26.5%; in [8] it was -7.99% (active); in assay [9], -37.2% (active); in [10], 1.09% (active); in [11], 6.06% (active); in [12], 0.833% (active). The growth in [13] is 25.6%; in [14] it was 18.6%; in assay [15], 53.7%; in assay [16] it was 42.7%; in assay [17], 24.4%; in assay [18], 32%. Besides, the results for the growth in assay [19] and in assay [20] were -18.6% (active) and 27.5%, respectively.

Turning to `COc1cc2c(cc1OCCCCCn1c(-c3ccco3)nc3ccccc31)N=C[C@@H]1CCCN1C2=O`, the growth in assay [1] is -43.9% (active); in assay [2], 22.7%; in assay [3] it was 15.8%; in assay [4], -23.9% (active); in assay [5] it was -1.37% (active); in [6] it was 10.2%. Besides, the growth in assay [7] was 12%; in assay [8] it was -39.6% (active); in [9], -27.4% (active); in [10] it was 29.8%; in assay [11], 6.41% (active); in assay [12], 0.702% (active). Further, the growth in assay [13] is 28%; in assay [14] it was 18.6%; in [15], 7.02% (active); in assay [16] it was 11.2%; in assay [17] it was 42.3%; in assay [18] it was -59.8% (active). The growth in assay [19] was 12.9%; in assay [20] it was 14.7%.

With `CCCCCCCCOC(=O)CCN1CC1`, the growth in assay [1] was 119%; in assay [2], 99%; in assay [3], 106%; in assay [4] it was 92.8%; in [5], 127%; in [6], 103%. In addition, the growth in [7] was 98.4%; in assay [8], 84.2%; in assay [9], 149%; in [10], 110%; in assay [11], 103%; in assay [12], 101%. The growth in assay [13] is 103%; in assay [14], 102%; in [15], 104%; in assay [16] it was 115%; in assay [17] it was 109%; in assay [18], 115%. Further, the growth in assay [19] was 108%; in [20], 99.6%.

Take `CC(=O)O[C@H]1C(=O)[C@@]2(C)[C@H]([C@H](OC(=O)c3ccccc3)[C@]3(O)C[C@H](OC(=O)[C@H](OC(=O)OCC4COC(C)(C)O4)[C@@H](NC(=O)c4ccccc4)c4ccccc4)C(C)=C1C3(C)C)[C@]1(OC(C)=O)CO[C@@H]1C[C@@H]2O` (stereo not given in full): the growth was 54.2% in assay [1]; 70.8% in [2]; 51.7% in assay [3]; 71.3% in [4]; 79.6% in assay [5]; 66.5% in assay [6]. The growth in assay [7] was 37.5%; in assay [8] it was 47.1%; in assay [9], 12.8%; in assay [10] it was 31.3%; in assay [11] it was 35.8%; in assay [12], 35.7%. The growth in [13] is 13%; in assay [14], 39.3%; in assay [15], 20.8%; in [16], 79%; in [17], 48.5%; in assay [18] it was 35.3%. In addition, the growth is 15% in assay [19] and 30.5% in assay [20].

Regarding `CC(C)COC(C[N+](=O)[O-])C(Cl)(Cl)Cl` (stereo not given), the growth in [1] was 115%; in assay [2] it was 97.2%; in assay [3] it was 105%; in [4], 97.2%; in assay [5] it was 105%; in assay [6], 107%. In addition, the growth is 102% in [7]; 84.6% in assay [8]; 93% in [9]; 113% in [10]; 103% in assay [11]; 94.7% in assay [12]. Besides, the growth in [13] is 116%; in assay [14] it was 101%; in assay [15], 109%; in [16], 101%; in assay [17] it was 106%; in [18], 103%. Besides, the growth in assay [19] was 115%; in assay [20], 119%.

For `O=C(CC1(O)C(=O)Nc2ccc(Cl)cc21)c1ccc(C(=O)NCC2CCC3(CC2)OOC2(CCCCC2)OO3)cc1` (stereo not given), the growth is 12.7% in [1]; -64.2% (active) in [2]; 28.2% in assay [3]; -81.1% (active) in assay [4]; -52.7% (active) in [5]; -87.3% (active) in assay [6]. The growth was -85.9% (active) in assay [7]; 26.9% in assay [8]; -62% (active) in assay [9]; -41.3% (active) in assay [10]; -39.9% (active) in [11]; -48.2% (active) in [12]. In addition, the growth in [13] was -42.4% (active); in [14], 3.83% (active); in assay [15] it was 47.4%; in assay [16], 14.4%; in [17] it was 57.2%; in assay [18] it was -18.6% (active). The growth is -76.8% (active) in [19] and 16.1% in assay [20].

In the case of `C/C(=C\c1cc(C(F)(F)F)nn1CCNC(=O)OC(C)(C)C)[C@@H]1C[C@@H]2O[C@]2(C)CCC[C@H](C)[C@H](O)[C@@H](C)C(=O)C(C)(C)[C@@H](O)CC(=O)O1`, the growth was 75.1% in [1]; 65% in assay [2]; 87% in [3]; 49.5% in assay [4]; 69.2% in assay [5]; 74.6% in assay [6]. The growth was 47.1% in assay [7]; 49.3% in assay [8]; 14.1% in assay [9]; 67.2% in assay [10]; 25.1% in assay [11]; 28.1% in [12]. For the same molecule, the growth is 22.9% in [13]; 61.8% in assay [14]; 68.7% in assay [15]; 71.4% in [16]; 86.3% in assay [17]; 49.2% in assay [18]. Further, the growth in assay [19] was 30.8%; in assay [20], 61.3%.
